Screening results from PubChem.
GLS inh: blocks human kidney-isoform glutaminase activity; Potency, µM (doses to about 45.5 µM), without a hit: at the top dose activity change, negative = inhibition, most hits filed as inhibitors; 410,000 tested, 0.21% active; O94925; AID 624170; GLS enzymatic activity, qHTS titration; further: potency means the concentration at half of the fitted maximal effect; on the % scale 0 is the no-effect control and ±100 the full control effect
Target sequence (O94925 whole entry, looked up, canonical isoform): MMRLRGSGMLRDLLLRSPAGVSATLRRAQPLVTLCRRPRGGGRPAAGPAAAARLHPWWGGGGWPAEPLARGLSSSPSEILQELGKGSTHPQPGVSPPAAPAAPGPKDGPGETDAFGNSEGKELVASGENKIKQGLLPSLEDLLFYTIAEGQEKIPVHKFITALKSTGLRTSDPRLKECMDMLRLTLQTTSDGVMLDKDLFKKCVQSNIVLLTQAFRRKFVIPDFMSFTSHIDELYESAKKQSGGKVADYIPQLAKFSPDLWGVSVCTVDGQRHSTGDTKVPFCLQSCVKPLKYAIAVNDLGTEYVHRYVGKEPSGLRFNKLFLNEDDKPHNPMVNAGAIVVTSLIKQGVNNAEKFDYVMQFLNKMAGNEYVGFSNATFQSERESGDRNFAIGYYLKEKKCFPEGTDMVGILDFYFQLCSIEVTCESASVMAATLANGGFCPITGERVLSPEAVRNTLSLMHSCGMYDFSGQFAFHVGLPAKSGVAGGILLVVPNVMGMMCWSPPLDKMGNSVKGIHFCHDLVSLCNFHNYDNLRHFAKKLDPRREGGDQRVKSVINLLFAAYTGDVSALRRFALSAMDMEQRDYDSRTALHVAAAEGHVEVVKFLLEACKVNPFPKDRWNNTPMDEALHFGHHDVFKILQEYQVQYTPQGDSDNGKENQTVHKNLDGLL
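Compounds were pin-transferred onto hKGA, after which L-glutamine (1 mM solution) and a detection mix of glutamate oxidase, HRP and Amplex Red were added. Initial and 30 min RT fluorescence reads were collected.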
TrxR1 inh: rat TrxR1 inhibition; recombinant rTrxR1, NADPH fluorescence consumption, selenite substrate; AID 588453; Potency, µM (titrated, usually from 114 µM), inactives show top-dose activity change, negative = inhibition, most hits filed as inhibitors; O89049; 390,000 tested, 1% active; further: potency means the concentration at half of the fitted maximal effect; on the % scale 0 is the no-effect control and ±100 the full control effect; nearly all actives have a fitted effect of over 65% in size
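Rat TrxR1 (90 nM in the dispensed reagent) was pre-reduced with 400 uM NADPH for 5 min at room temperature, then incubated with compound for 15 min. After 400 uM selenite was added, NADPH fluorescence (Ex 340/Em 450 nm) was followed for 8 min.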
LDHA inh: blocks human lactate dehydrogenase A; purified LDHA, NADH/diaphorase-resazurin fluorescence; hits give low values; activity change, % (values are at about 110 or 230 µM); 480,000 tested, 0.15% active; in the data active means activity change below about -30%; inconclusive means mostly about -25% to -30%;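 further: plate controls were DMSO wells for no effect and wells without enzyme for full effect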
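Enzyme activity of human lactate dehydrogenase 5 (2 nM; 0.06 mM NADH, 0.2 mM pyruvate, 5 min, RT) is measured via a resazurin/diaphorase fluorescence readout of residual NADH.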
mIDH1 inhibitor: inhibitors of human mutant IDH1 R132H. O75874. IDH1-R132H enzyme, NADPH consumption, diaphorase/resazurin fluorescence. Potency, µM (series often up to 76.6 µM), for inactives: at the top dose activity change, negative = inhibition, hits mostly inhibitors. 390,000 tested, 0.093% active. AID 602179; further: potency means the concentration at half of the fitted maximal effect; on the % scale 0 is the no-effect control and ±100 the full control effect; nearly all actives have a fitted effect of over 65% in size
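IDH1-R132H (0.5 ug/mL) preincubated 30 min with compound, then NADPH (0.016 mM) and alpha-KG (2 mM) added; 80 min at RT, pH 7.5. Remaining NADPH coupled via diaphorase/resazurin to fluorescence (540/590 nm); concentration-response curves normalized to no-enzyme control.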
TrxR1 substrate: is turned over as a substrate by rat TrxR1; O89049; purified TrxR1 substrate turnover, NADPH consumption readout; Potency, µM (titrated, usually from 114 µM), for inactives: top-dose activity change, negative = substrate turnover; 390,000 tested, 0.01% active; further: potency means the concentration at half of the fitted maximal effect; on the % scale 0 is the no-effect control and ±100 the full control effect; nearly all actives have a fitted effect of over 50% in size
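Rat TrxR1, dispensed at 90 nM, was prereduced with 400 uM NADPH (final) for 5 min at ~22 deg C, then incubated with compound 15 min before 400 uM selenite. A first-read NADPH fluorescence drop versus no-compound background flagged substrates.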
PKM2 activator: activators of human pyruvate kinase M2. AID 1631. Potency, µM (doses to about 57.5 µM), for inactives: top-dose activation, most hits filed as activators. purified PKM2, Kinase-Glo ATP luminescence, activation; response scale: 0% is enzyme alone, no compound. P14618. 260,000 tested, 0.34% active; further: potency means the concentration at half of the fitted maximal effect; on the % scale 0 is the no-effect control and ±100 the full control effect; nearly all actives have a fitted effect of over 55% in size
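hPK-M2, >95% pure; 0.1 mM ADP / 0.5 mM PEP final; imidazole pH7.2 buffer w/ 7 mM MgCl2, 50 mM KCl; 1 h RT; Kinase-Glo lum. Intermediate enzyme activity for dual inhibitor/activator qHTS.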
Resorufin autofl: counter-screen for mutant IDH1 inhibitors: fluorescence interference | shares compounds with mIDH1 inhibitor | Resorufin detection reagent fluorescence interference, cell-free | inhibition of signal, % at 51.2 µM | 750 tested, under 10 active;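 further: 0% = wells with normal resorufin and full inhibition = wells lacking resorufin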
IDH1 WT: selectivity of mutant IDH1 inhibitors: human wild-type IDH1; shares compounds with mIDH1 inhibitor; WT IDH1 enzyme, NADPH diaphorase/resazurin fluorescence; Potency, µM (series often up to 115 µM), for inactives: at the top dose activity change, negative = inhibition, most hits filed as inhibitors; 750 tested, 9% active; AID 623995;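 further: potency means the concentration at half of the fitted maximal effect; 0% = full WT IDH1 enzyme control and full inhibition = no enzyme wells; nearly all actives have a fitted effect of over 55% in size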
IDH1 R132H conf: confirmation of human mutant IDH1 inhibitors. shares compounds with mIDH1 inhibitor. 750 tested, 83% active. IDH1 R132H enzyme, NADPH diaphorase/resazurin fluorescence. Potency, µM (highest dose often 76.6 µM), for the others: top-dose activity change, negative = inhibition, usual class: inhibitors; further: potency means the concentration at half of the fitted maximal effect; nearly all actives have a fitted effect of over 50% in size
Active calls of the source: *; ? = inconclusive; . = not tested or not shown; [ ] = dose if it differs, or a comment. The list is not random: actives were taken first. Their share in the collection is about 1.4%. Unless noted, the call rests on the fitted dose curve; in most records, active means well fitted curve in the direction sought with a large enough effect; inconclusive means small, poorly fitted or top-dose-only effect, or another doubt; inactive means no such curve, though single readings can be large; an effect the other way counts as inactive or inconclusive.

SMILES | GLS inh | TrxR1 inh | LDHA inh | mIDH1 inhibitor | TrxR1 substrate | PKM2 activator | Resorufin autofl | IDH1 WT | IDH1 R132H conf
CCOC(=O)c1c(-n2cnnn2)sc2c1CCCC2 | -1% | 26% | 1 | -2% | 40% | 3% | . | . | .
Nc1ccc(C#Cc2ccccc2)cc1 | 4% | -8% | -3 | 8% | -2% | 1% | . | . | .
CCc1ccc(C2c3c(-c4ccccc4O)n[nH]c3C(=O)N2Cc2ccncc2)cc1 (stereo not given) | 13% | 5% | -5 | 35µM* | -8% | . | -3 | 0% | 28µM*
Cc1ccc(OCCCSc2nc(-c3ccc(C(C)(C)C)cc3)nc3cc(=O)[nH]n23)cc1C | -10% | 6%[57.1 µM] | -4 | 40µM* | 18%[57.1 µM] | . | 0 | ? | 25µM*
O=C(O)c1ccc(-c2cccc3ccccc23)s1 | . | . | 4 | . | . | . | . | . | .
CC(=O)N1CCc2c(sc(NC(=O)c3ccc([N+](=O)[O-])o3)c2C#N)C1 | 4% | ? | 1 | -4% | -21% | -20% | . | . | .
CN(C)Cc1nnc(-c2ccc(Br)o2)o1 | . | . | 2 | . | . | . | . | . | .
CN1CCN(C(=O)CN2CCN(C(C(=O)O)c3cn(C)c4cc(C(=O)O)ccc34)CC2)CC1 (stereo not given) | . | . | 3 | . | . | . | . | . | .
Cc1cccc(/C=C/C(=O)c2ccc([N+](=O)[O-])o2)c1 | -9% | 1.3µM* | 5 | 4.5µM* | 1% | . | 1 | 22µM* | 2µM*
Cc1c(/C=N/NC(=O)c2cc(=O)[nH]c(=O)[nH]2)c2ccccn2c1C(=O)c1ccccc1 | 6% | -14%[57.1 µM] | 1 | ? | -4%[57.1 µM] | 10% | -2 | ? | 14µM*
O=C(NCc1ccco1)C(c1ccccc1)N(C(=O)Cc1cccs1)c1ccccc1F (stereo not given) | 1% | -12% | -6 | 21µM* | -9% | 11% | -4 | -1% | 14µM*
CC1(C)CC(=O)C2=C(C1)N1C(=C(C#N)C2c2ccccc2Cl)N=C(N)c2ccccc21 (stereo not given) | 7% | -6%[57.1 µM] | -2 | ? | -4%[57.1 µM] | 0% | -1 | 3% | 16µM*
COCCN(CCOC)C(=O)COc1cc2oc(=O)cc(C)c2cc1Cl | . | . | 4 | . | . | . | . | . | .
Cc1cccc(/C=N/Nc2cc(N3CCOCC3)nc(N3CCOCC3)n2)c1 | 10% | -13% | 10 | ? | -16% | 0% | -1 | -5% | 13µM*
CC1CCc2nc3ccc4ccccc4c3c(-c3ccccc3O)c2C1 (stereo not given) | . | . | 10 | . | . | . | . | . | .
Cc1cc2nnc(SCC(=O)Nc3ccc(Cl)cc3)n2c(N)n1 | -7% | 22%[57.1 µM] | -4 | -1% | -1%[57.1 µM] | ? | . | . | .
CC(C)(C)c1c(Cl)c(O)c(-c2ccccc2)c(=O)n1-c1ccccc1 | -4% | 0%[57.1 µM] | -9 | 46µM* | -2%[57.1 µM] | -38% | -3 | ? | ?
Cn1c(SSc2ccc(-c3cccnc3)n2C)ccc1-c1cccnc1 | -10% | 45% | 3 | 10µM* | -16% | . | 1 | 360% | 35µM*
CCc1nc(NCCCO)c(C#N)c2c1CCCC2 | . | . | 0 | . | . | . | . | . | .
Cc1ccc(N2C(=O)c3n[nH]c(C)c3C2c2ccc(Cl)cc2)cc1 (stereo not given) | 9% | 12% | -11 | ? | -1% | . | -3 | -3% | 45µM*
CCOC(=O)CSC1=NC(=O)/C(=C/c2ccc(OC)cc2)S1 | 22% | 16µM* | -2 | 52µM* | -13% | 26% | 2 | ? | 45µM*
CC(OC(=O)c1ccncc1)C(=O)Nc1cccc([N+](=O)[O-])c1 (stereo not given) | 69% | 6%[57.1 µM] | -3 | -2% | -12% | -4% | . | . | .
COc1cccc(C(C(=O)NC2CCCCC2)N(C(=O)c2ccco2)c2ccccc2OC)c1 (stereo not given) | -4% | 15% | 1 | ? | 1% | . | -4 | -5% | ?
O=C(NCC1COc2ccccc2O1)c1c[nH]c2ccc(S(=O)(=O)N3CCOCC3)cc2c1=O (stereo not given) | 0% | 24% | 1 | ? | 11% | 1% | -13 | -21% | 1%
c1ccc(C2=Nn3c(nnc3-c3cc(-c4ccccc4)n[nH]3)SC2)cc1 | -10% | 3%[57.1 µM] | 0 | ? | 4%[57.1 µM] | 4% | -13 | ? | 20µM*
SMILES | GLS inh | TrxR1 inh | LDHA inh | mIDH1 inhibitor | TrxR1 substrate | PKM2 activator | Resorufin autofl | IDH1 WT | IDH1 R132H conf
O=C(Cc1csc(-c2ccsc2)n1)Nc1ccnn1Cc1ccccc1Br | . | . | -1 | . | . | . | . | . | .
CC1(C)C=Cc2c(c3c(c4c(=O)c(-c5ccc(O)cc5)coc24)OC(C)(C)CC3)O1 | 0% | -9% | 1 | 40µM* | -4% | ? | 9 | -14% | 25µM*
Cc1ccc(S(=O)(=O)/N=C2/C=C(Sc3ncn[nH]3)C(=O)c3ccccc32)c(C)c1 | . | . | . | . | . | -27% | . | . | .
CC(C)c1ccc(S(=O)(=O)N2CCN(CCC(=O)Nc3ccc(N(C)C)cc3)CC2)cc1 | 26% | 3%[57.1 µM] | 4 | 46µM* | 3%[57.1 µM] | 13% | -1 | -1% | 22µM*
COc1ccc(OC(=O)c2cc(Cl)c(OC)c(Cl)c2)cc1 | . | . | 4 | . | . | . | . | . | .
COc1ccc(NS(=O)(=O)c2cc3c(cc2C)NC(=O)CO3)c(OC)c1 | 11% | 11%[57.1 µM] | -3 | 3% | 4%[57.1 µM] | 7% | . | . | .
CCOc1ccc2nc(S(=O)(=O)NC(=O)C3(C)CCN3C(=O)c3c(C)noc3C)sc2c1 (stereo not given) | 10% | . | -15 | . | . | . | . | . | .
O=C(CSc1nc2ccc(Cl)cc2[nH]1)N1N=C(c2cccs2)CC1c1ccco1 (stereo not given) | . | . | 10 | . | . | . | . | . | .
CCC(=O)Nc1cc2[nH]c(=O)cc(C)c2cc1C | 1% | 5% | 4 | 1% | 23% | 5% | . | . | .
O=c1oc2ccccc2c(N2CCCC2)c1CN1CCCC1 | 19% | ? | 0 | -3% | -7% | 0% | . | . | .
